Experimental data as given in PubChem BioAssay (NCATS).
Records with an inconclusive call do not appear. The source made the active and inactive calls. Unless noted, the call rests on the fitted dose curve; in most records, active means well fitted curve in the direction sought with a large enough effect; inconclusive means small, poorly fitted or top-dose-only effect, or another doubt; inactive means no such curve, though single readings can be large; an effect the other way counts as inactive or inconclusive.

Legend:
[1] = AP1 Signaling Pathway (AID 357; active means well fitted curve in either direction with a large enough effect, not every such curve was filed as active;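 further: ME-180 reporter cells stimulated with EGF at its EC50 level; on the % scale 0 is the no-effect control and ±100 the full control effect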); settings: ME-180 AP-1-bla reporter, EGF-induced, beta-lactamase ratio, 5 h; at 7.69 µM (top of the series) unless noted
Outline: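 Cells are seeded overnight, exposed to compound titrations and an EC50 level of EGF for 5 hours at 37 °C, then loaded with CCF4 dye for 2.5 hours. Beta-lactamase activity under the AP-1 element is read as a blue/green ratio.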

[2] = target: Cytochrome P450 1A2 (Homo sapiens) (UniProt P05177); experiment: p450-cyp1a2 (AID 410; calls by dose curve;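 further: -100% = full effect of reference inhibitor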)
Outline: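 Luminescent demethylation readout: Luciferin-ME (100uM, equal to Km) turned over by 20nM CYP1A2 for 60 min at room temperature after NADPH regeneration addition, following 10 min compound preincubation. Normalization used 57 uM furafylline as full inhibition.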

[3] = NFAT Signaling Pathway (AID 444; active means well fitted curve in either direction with a large enough effect, not every such curve was filed as active;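 further: carbachol stimulus at about its EC50 of 1 µM final; on the % scale 0 is the no-effect control and ±100 the full control effect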); settings: Jurkat NFAT-bla M1, carbachol, beta-lactamase ratio, 5 h; at 7.69 µM (top of the series) unless noted
Outline: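 Jurkat cells carrying an NFAT-driven β-lactamase reporter and co-transfected muscarinic M1 receptor were treated with compound plus carbachol (1 uM final, an EC50 level) for 5 h at 37 °C. CCF4 loading followed for 1 h at RT; 460/530 nm ratio gave %activity.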

[4] = Stat Signaling Pathway (AID 446; active means well fitted curve in either direction with a large enough effect, not every such curve was filed as active;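 further: ME-180 cervical cancer cells given 40 pM IL-6 alongside compound; SIE-controlled beta-lactamase reporter measured as 460/530 nm FRET emission ratio; on the % scale 0 is the no-effect control and ±100 the full control effect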); settings: ME-180 (cervical carcinoma) SIE beta-lactamase reporter, IL-6 stimulated, 5 h; at 7.69 µM (top of the series) unless noted
Outline: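 Normalization used AC90 stimulation (300 pM IL-6) and AC90 inhibition (125 nM pan-JAK inhibitor at 40 pM IL-6). The underlying signal is SIE-driven beta-lactamase in ME-180 cells after 5 h IL-6 exposure with compound.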

[5] = target: Glucocorticoid receptor (Homo sapiens) (UniProt P04150); experiment: GR-GFP Redistribution (AID 450;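 active means compounds whose dose series gives a full or clear partial fitted curve of increased nuclear translocation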; further: potency means the concentration at half of the fitted maximal effect); settings: U2OS GR-GFP nuclear translocation, laser cytometry, 2 h
[6] = target: Glucocorticoid receptor (Homo sapiens) (UniProt P04150); experiment: GR-EFC Redistribution (AID 451; calls by dose curve; further: potency means the concentration at half of the fitted maximal effect); settings: CHO-K1 GR-EFC translocation, beta-gal luminescence, 2 h
Outline: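 CHO-K1 cells stably expressing nuclear-localized β-gal enzyme acceptor and GR fused C-terminally to the enzyme donor fragment; ligand-driven nuclear translocation restores β-gal by complementation. Compounds titrated up to 46 uM final, 2 h at 37 °C; luminescence read.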

[7] = target: Mitogen-activated protein kinase 10 (Mus musculus) (UniProt Q61831); experiment: JNK3 AlphaScreen Assay (AID 530; active means well fitted curve in either direction with a large enough effect, not every such curve was filed as active;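 further: kinase came from lysate of stimulated human HepG2 cells; signal reports phosphorylation of biotinylated GST-cJun 1-79 at Ser73 with 10 µM ATP; on the % scale 0 is the no-effect control and ±100 the full control effect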)
Outline: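 Phosphorylation of biotinylated GST-cJun(1-79) at Ser73 is measured by AlphaScreen proximity luminescence. Enzyme is JNK3 in HepG2 lysates activated with interleukin-1beta and tumor necrosis factor alpha; ATP is 10 uM final.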

[8] = target: 3',5'-cyclic-AMP phosphodiesterase 4B (Homo sapiens) (UniProt Q07343); experiment: qHTS Assay for Inhibitors of PDE-IV (AID 607; active means well fitted activation curve with a large enough effect in the main read-out, with a control signal flat, not every such curve was filed as active; further: % of control where 0% means no effect)
Outline: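 HEK293 ACTOne cells with CNG channel (1000/well), endogenous PDE4; membrane potential dye, compounds up to 22.9 uM final. Fluorescence Ex 535/Em 590; RO 20-1724 (100 uM final) as reference.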

[9] = target: Guanine nucleotide-binding protein G(i) subunit alpha-1 (Homo sapiens) (UniProt P63096); experiment: qHTS Assay for Inhibitors of RGS12 GoLoco Motif Activity (Green Fluorophore) (AID 879);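 further: 0% = labeled peptide with Gαi1 and full inhibition = labeled peptide alone without protein; negative values mean loss of peptide binding seen as reduced polarization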
Outline: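 A drop in FITC polarization marked displacement of the FITC-tagged RGS12 GoLoco peptide (10 nM) from Gαi1 (50 nM). Compounds were incubated 10 min at room temperature in Tris pH 7.5 buffer containing 150 mM NaCl, 0.1 mM GDP and 0.05% NP40; unlabeled peptide titration served as control.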

[10] = qHTS Assay for Identification of Small Molecule Agonists for Thrombopoietin (TPO) Signaling Pathway (AID 917); further: on the % scale 0 is the no-effect control and ±100 the full control effect
Outline: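 First, Ba/F3 cells with human TPO receptor were held overnight without IL-3. Next, compounds and TPO (26 pM final) were added. After 24 hrs at 37 C, luciferase detection reagent was added and luminescence measured following 10 min at room temperature.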

[11] = target: Muscarinic acetylcholine receptor M1 (Rattus norvegicus) (UniProt P08482); experiment: qHTS Assay for Antagonists of Acetylcholine Muscarinic M1 Receptor: Measurement of IP-One Response (AID 944); further: nearly all actives have a fitted effect of over 75% in size
Outline: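 IP1 accumulation measured via TR-FRET between d2-IP1 and Eu-cryptate anti-IP1 antibody after carbachol (200 nM, EC80) stimulation for 30 min; rat M1-transfected CHO cells received compound 10 min before agonist.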

[12] = target: Pyruvate kinase (Leishmania mexicana) (UniProt Q27686); experiment: qHTS Validation Assay for Inhibitors of Leishmania Mexicana Pyruvate Kinase (AID 945);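 further: 0% = DMSO only neutral control wells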
Outline: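 LmPYK E451W 0.2 nM; 0.5 mM PEP, 0.1 mM ADP, 7 mM MgCl2, 50 mM KCl, imidazole pH 7.2, 0.01% Tween 20, 0.05% BSA; 1 h RT; PKLight luminescence; DMSO-normalized.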

[13] = target: Pyruvate kinase PKM (Homo sapiens) (UniProt P14618); experiment: qHTS Assay for Activators of Human Muscle Pyruvate Kinase (AID 954; active means well fitted curve in the direction sought with a large enough effect, not every such curve was filed as active;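 further: 0% = uninhibited enzyme and -100% = no enzyme or full thiadiazolimine inhibition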)
Outline: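 Compound pinned into substrate mix (0.5 mM PEP, 0.1 mM ADP), then 0.1 nM PKM2 added; 1 h, RT. Stop/detection luciferase reagent added, luminescence read. Normalized to no-inhibition and no-enzyme or reference-inhibitor controls.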

[14] = target: Alpha-galactosidase A (Homo sapiens) (UniProt P06280); experiment: Counterscreen for Glucocerebrosidase Inhibitors: qHTS Assay for Human alpha-Galactosidase at pH 4.5 (AID 992); further: 0% is about no effect
Outline: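 Steps: enzyme (2 nM final), then compound across 0.7 nM to 77 uM, then 80 uM fluorogenic galactopyranoside substrate; incubate 20 min at room temperature; quench at pH 10; measure fluorescence at 365/440 nm.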

[15] = target: alpha-glucosidase (Oryza sativa, rice) (UniProt Q653V4); experiment: Counterscreen for Glucocerebrosidase Inhibitors: qHTS Assay for Rice alpha-Glucosidase at pH 5.0 (AID 997); further: potency means the concentration at half of the fitted maximal effect;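 on activity change, negative = inhibition: 0% = full activity with enzyme and -100% = basal without enzyme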
Outline: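 Endpoint fluorogenic assay at pH 5.0: compounds (0.7 nM to 77 uM) titrated against 4 nM rice enzyme and 400 uM 4-MU-alpha-glucoside for 20 min at room temperature; NaOH/glycine stop, read ex 365/em 440 nm, Hill-fitted AC50.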

[16] = target: Cytochrome P450 3A4 (Homo sapiens) (UniProt P08684); experiment: qHTS Assay for Activators of Cytochrome P450 3A4 (AID 885); further: nearly all actives have a fitted effect of over 65% in size
Outline: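 Human CYP3A4 dealkylates Luciferin-PPXE to luciferin, which luciferase detection converts to light. Substrate was at its KM (25uM), buffer 200mM KPO4, reaction 60 min at RT.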

[17] = target: Muscarinic acetylcholine receptor M1 (Rattus norvegicus) (UniProt P08482); experiment: qHTS Assay for Antagonists of Acetylcholine Muscarinic M1 Receptor: Kinetic Measurement of Intracellular Calcium Response (AID 943);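 further: Fluo-4 calcium signal as peak divided by basal fluorescence over 4 min; nearly all actives have a fitted effect of over 75% in size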
Outline: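 Antagonism measured as reduction of carbachol-evoked (EC80, 100 nM final) calcium flux in rat M1-CHO cells after 10 min compound exposure. Fluo-4 signal read kinetically; ratio of maximal to basal fluorescence.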

[18] = qHTS Assay for Identification of Small Molecule Antagonists for NFkB Signaling Pathway (AID 895; active means well fitted inhibition curve with a large enough effect in the signal ratio, with a control signal flat, not every such curve was filed as active; the % refers to the signal ratio; further: on the % scale 0 is the no-effect control and ±100 the full control effect)
Outline: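 NFkB-bla ME-180 cervical carcinoma cells with beta-lactamase reporter under NFkB response element; compounds added, then TNF alpha at 10 pM final (EC50), 5 h at 37 C. LiveBLAzer substrate 2 h, room temperature; emission 460/530 nm at 405 nm excitation.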

Guanine nucleotide-binding protein G(i) subunit alpha-1 (Homo sapiens), sequence (P63096 whole entry, looked up): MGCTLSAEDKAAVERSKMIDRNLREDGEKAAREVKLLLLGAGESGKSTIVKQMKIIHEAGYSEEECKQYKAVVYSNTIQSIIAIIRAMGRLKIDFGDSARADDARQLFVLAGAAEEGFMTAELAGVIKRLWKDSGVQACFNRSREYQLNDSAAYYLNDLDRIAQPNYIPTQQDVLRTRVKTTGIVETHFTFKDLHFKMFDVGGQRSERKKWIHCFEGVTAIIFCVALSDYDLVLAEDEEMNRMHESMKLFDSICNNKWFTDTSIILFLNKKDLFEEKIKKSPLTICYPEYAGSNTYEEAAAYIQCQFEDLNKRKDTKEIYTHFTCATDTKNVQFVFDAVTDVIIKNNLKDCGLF
Cytochrome P450 1A2 (Homo sapiens), sequence (P05177 whole entry, looked up): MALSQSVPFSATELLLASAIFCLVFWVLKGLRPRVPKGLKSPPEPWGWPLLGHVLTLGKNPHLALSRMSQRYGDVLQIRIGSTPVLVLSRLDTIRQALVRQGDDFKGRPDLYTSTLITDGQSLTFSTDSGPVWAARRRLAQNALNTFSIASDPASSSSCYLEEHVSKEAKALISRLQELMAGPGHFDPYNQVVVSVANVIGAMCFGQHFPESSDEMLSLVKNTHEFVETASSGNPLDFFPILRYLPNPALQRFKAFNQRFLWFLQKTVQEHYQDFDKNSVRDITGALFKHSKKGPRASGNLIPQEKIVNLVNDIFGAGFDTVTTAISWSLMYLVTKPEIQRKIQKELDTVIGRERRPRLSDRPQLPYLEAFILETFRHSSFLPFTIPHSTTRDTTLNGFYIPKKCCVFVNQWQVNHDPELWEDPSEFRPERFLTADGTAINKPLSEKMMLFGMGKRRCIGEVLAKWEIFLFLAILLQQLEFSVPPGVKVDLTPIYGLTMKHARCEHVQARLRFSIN
Muscarinic acetylcholine receptor M1 (Rattus norvegicus), sequence (P08482 whole entry, looked up): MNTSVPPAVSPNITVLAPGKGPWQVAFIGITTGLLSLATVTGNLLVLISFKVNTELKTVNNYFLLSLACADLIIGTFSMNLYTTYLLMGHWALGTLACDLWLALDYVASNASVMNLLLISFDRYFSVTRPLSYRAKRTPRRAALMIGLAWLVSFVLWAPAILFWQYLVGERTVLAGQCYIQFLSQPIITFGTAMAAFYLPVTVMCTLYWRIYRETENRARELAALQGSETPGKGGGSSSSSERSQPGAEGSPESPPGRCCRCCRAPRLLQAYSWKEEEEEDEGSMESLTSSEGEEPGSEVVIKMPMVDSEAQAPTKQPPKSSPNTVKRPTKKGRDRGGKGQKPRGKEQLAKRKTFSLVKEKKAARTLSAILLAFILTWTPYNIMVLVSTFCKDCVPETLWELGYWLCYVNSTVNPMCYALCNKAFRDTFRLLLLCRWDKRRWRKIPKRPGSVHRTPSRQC
3',5'-cyclic-AMP phosphodiesterase 4B (Homo sapiens), sequence (Q07343 whole entry, looked up): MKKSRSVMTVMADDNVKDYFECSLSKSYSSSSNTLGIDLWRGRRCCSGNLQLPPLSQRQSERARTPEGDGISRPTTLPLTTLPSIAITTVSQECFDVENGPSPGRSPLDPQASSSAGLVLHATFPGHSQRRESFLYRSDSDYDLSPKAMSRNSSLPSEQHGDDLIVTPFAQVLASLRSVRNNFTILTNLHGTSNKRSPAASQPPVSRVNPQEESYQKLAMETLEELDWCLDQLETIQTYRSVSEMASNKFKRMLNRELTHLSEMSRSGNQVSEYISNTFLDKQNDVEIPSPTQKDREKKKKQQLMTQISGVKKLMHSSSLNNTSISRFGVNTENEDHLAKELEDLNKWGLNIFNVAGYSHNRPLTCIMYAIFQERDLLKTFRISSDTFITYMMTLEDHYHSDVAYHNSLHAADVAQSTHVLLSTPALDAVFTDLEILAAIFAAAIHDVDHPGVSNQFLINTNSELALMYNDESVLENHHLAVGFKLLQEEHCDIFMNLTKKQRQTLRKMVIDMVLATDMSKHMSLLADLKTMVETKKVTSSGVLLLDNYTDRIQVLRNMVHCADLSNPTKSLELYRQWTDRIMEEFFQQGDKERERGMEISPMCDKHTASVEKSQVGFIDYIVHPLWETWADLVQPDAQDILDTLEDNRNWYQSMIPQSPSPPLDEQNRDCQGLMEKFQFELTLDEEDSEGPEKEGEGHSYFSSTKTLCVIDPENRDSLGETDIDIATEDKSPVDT
Pyruvate kinase PKM (Homo sapiens), sequence (P14618 whole entry, looked up): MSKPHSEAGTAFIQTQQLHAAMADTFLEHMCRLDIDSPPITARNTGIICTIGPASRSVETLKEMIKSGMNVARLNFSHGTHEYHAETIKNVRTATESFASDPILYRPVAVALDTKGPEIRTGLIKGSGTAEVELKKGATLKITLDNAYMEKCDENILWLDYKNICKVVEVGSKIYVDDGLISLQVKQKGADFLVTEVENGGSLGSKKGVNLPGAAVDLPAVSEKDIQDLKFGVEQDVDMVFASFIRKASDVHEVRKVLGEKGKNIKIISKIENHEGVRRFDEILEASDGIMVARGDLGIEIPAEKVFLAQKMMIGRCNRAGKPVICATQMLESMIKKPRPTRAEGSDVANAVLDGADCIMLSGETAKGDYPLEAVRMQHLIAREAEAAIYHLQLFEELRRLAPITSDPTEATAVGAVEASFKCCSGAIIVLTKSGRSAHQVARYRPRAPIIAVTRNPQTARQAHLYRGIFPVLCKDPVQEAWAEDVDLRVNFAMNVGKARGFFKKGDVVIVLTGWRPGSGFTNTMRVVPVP
Pyruvate kinase (Leishmania mexicana), sequence (Q27686 2-499 E452W): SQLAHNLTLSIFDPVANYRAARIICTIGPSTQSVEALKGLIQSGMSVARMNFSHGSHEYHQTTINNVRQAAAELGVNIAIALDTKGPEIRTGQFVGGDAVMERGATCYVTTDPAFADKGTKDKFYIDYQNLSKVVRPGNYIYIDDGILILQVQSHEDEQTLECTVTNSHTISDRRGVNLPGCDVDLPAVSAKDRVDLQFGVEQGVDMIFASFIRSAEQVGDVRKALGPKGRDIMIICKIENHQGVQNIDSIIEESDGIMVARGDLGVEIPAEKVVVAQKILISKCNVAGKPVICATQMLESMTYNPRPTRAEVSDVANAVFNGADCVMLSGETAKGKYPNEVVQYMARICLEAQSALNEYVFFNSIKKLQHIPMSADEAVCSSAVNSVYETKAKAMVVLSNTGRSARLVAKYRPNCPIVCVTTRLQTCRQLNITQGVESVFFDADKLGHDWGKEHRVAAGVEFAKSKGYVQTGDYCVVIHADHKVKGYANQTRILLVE
Glucocorticoid receptor (Homo sapiens), sequence (P04150 whole entry, looked up, the tested form may be a part): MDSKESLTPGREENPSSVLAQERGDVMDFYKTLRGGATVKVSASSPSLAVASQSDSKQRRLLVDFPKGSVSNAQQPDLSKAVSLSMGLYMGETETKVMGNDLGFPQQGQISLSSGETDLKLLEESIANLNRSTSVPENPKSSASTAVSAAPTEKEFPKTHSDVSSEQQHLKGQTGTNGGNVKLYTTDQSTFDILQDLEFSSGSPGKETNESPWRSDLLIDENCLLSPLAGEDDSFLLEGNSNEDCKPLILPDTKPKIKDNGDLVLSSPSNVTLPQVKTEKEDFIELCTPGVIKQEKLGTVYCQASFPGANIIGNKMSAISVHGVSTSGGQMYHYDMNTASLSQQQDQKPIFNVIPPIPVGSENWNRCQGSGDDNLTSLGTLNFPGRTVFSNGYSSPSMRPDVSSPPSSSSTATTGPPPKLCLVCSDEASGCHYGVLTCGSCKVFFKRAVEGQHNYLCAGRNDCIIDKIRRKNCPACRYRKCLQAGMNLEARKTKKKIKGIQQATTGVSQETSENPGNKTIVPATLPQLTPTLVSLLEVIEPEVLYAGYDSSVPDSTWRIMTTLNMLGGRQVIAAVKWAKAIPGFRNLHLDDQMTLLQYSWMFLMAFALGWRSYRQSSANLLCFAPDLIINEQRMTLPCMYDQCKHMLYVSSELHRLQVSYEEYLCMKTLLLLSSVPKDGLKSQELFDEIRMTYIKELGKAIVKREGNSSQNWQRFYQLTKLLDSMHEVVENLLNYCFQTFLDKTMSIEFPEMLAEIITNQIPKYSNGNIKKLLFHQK
Alpha-galactosidase A (Homo sapiens), sequence (P06280 whole entry, looked up): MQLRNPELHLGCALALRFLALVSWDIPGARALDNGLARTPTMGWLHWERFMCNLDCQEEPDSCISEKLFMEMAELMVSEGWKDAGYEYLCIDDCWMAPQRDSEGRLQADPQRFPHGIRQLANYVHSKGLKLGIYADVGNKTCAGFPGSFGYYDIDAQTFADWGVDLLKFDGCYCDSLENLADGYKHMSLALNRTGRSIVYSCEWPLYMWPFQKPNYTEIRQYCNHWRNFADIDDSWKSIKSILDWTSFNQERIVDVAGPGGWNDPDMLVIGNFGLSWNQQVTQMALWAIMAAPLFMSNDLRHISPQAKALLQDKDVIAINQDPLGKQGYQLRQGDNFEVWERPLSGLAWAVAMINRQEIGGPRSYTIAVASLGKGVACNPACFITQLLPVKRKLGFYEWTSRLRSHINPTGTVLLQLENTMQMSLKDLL
Cytochrome P450 3A4 (Homo sapiens), sequence (P08684 whole entry, looked up): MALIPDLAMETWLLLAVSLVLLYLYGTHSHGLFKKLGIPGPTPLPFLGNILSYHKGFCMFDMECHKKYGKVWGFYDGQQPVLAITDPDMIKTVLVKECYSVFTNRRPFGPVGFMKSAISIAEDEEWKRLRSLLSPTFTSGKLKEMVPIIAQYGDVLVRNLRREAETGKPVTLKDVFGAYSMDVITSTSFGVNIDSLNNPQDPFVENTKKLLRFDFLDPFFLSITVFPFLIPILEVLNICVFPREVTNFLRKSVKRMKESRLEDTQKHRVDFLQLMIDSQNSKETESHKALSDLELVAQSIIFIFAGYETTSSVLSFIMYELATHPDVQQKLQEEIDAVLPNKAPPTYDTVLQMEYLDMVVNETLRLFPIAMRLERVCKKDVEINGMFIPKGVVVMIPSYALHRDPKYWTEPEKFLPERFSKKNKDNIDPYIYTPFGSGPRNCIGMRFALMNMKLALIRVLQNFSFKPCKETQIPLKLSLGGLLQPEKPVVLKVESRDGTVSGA

O=C(O)CC[C@@H](NC(=O)c1ccccc1C(=O)O)C(=O)O
inactive: activity change, negative = inhibition [1] 10.1% [at 38 µM] | Potency [2] | activity change, negative = inhibition [3] 6.53% [at 38 µM] | activity, negative = inhibition [4] -11.8% [at 38 µM] | Potency [5] > 46 µM | Potency [6] > 46 µM | Potency [7] | Potency [8] | outcome [9] | outcome [10] | Potency [11] | outcome [12] | outcome [13] | outcome [14] | Potency [15]

CC(C)[C@@H]1NC(=O)[C@H](CCCCN)NC(=O)[C@H](Cc2c[nH]c3ccccc23)NC(=O)[C@H](Cc2ccc(O)cc2)NC(=O)[C@H](C)N(C)C(=O)[C@H](Cc2ccccc2)NC1=O
inactive: activity change, negative = inhibition [1] 15.3% [at 38 µM] | Potency [2] | activity change, negative = inhibition [3] -3.97% [at 38 µM] | activity, negative = inhibition [4] -2.13% [at 38 µM] | Potency [5] > 46 µM | Potency [6] > 46 µM | Potency [7] | Potency [8] | outcome [9] | Potency [16] | outcome [10] | outcome [13] | outcome [14] | Potency [15]

O=C1O/C(=C\Br)CC[C@@H]1c1cccc2ccccc12
inactive: activity change, negative = inhibition [1] -0.931% [at 38 µM] | Potency [2] | activity change, negative = inhibition [3] -0.824% [at 38 µM] | activity, negative = inhibition [4] 4.17% [at 38 µM] | Potency [5] > 46 µM | Potency [6] > 46 µM | Potency [7] | Potency [8] | outcome [9] | Potency [16] | Potency [17] | Potency [11] | outcome [12] | outcome [14] | Potency [15]

OC[C@@H]1NC[C@@H](O)[C@H]1O
inactive: activity change, negative = inhibition [1] 0.107% [at 38 µM] | Potency [2] | activity change, negative = inhibition [3] 8.18% [at 38 µM] | activity, negative = inhibition [4] -5.61% [at 38 µM] | Potency [5] > 46 µM | Potency [6] > 46 µM | Potency [7] | Potency [8] | outcome [9] | Potency [18] | outcome [10] | outcome [12] | outcome [13]
active: Potency [15] 12.6 µM

C[C@@H]1O[C@@H](n2cc(F)c(=O)[nH]c2=O)[C@H](O)[C@@H]1O
inactive: activity change, negative = inhibition [1] -3.92% [at 38 µM] | Potency [2] | activity change, negative = inhibition [3] 3.74% [at 38 µM] | activity, negative = inhibition [4] 21.9% [at 38 µM] | Potency [5] > 46 µM | Potency [6] > 46 µM | Potency [7] | Potency [8] | outcome [9] | Potency [18] | outcome [10] | Potency [11] | outcome [12] | outcome [13] | outcome [14] | Potency [15]

N=c1ccn2c(n1)O[C@@H]1[C@@H](O)[C@H](CO)O[C@H]12
inactive: activity change, negative = inhibition [1] -4.43% [at 38 µM] | Potency [2] | activity change, negative = inhibition [3] -5.26% [at 38 µM] | activity, negative = inhibition [4] 0.604% [at 38 µM] | Potency [5] > 46 µM | Potency [6] > 46 µM | Potency [7] | Potency [8] | outcome [9] | Potency [11] | outcome [12] | outcome [13] | outcome [14] | Potency [15]
